Anthrax LF prot: inhibitors of Bacillus anthracis lethal factor protease. P15917. multiplex microsphere protease cleavage assay, LF. inhibition, % at 10 µM. actives 0.12% (n = 360,000). AID 588501; also: plate controls were buffer without enzyme for full effect and enzyme alone for no effect
BoNT F protease: blocks Botulinum neurotoxin F light chain protease. Multiplex microsphere protease cleavage assay, flow cytometry. inhibition, % at 10 µM. actives 0.22% (n = 360,000); in the data active = inhibition above about 35%, passing the limit was not always enough; inconclusive = no clear call, values can overlap the other calls; also: plate controls were buffer without enzyme for full effect and enzyme alone for no effect
Autofluor counter: flagged as autofluorescent in microsphere protease counterscreen | compound autofluorescence counterscreen, microsphere flow cytometry; active compounds read high | fluorescence intensity (concentration not given with the values) | actives 3.1% (n = 360,000); in the data active = fluorescence intensity above about 16000; inconclusive = no clear call, values can overlap the other calls
MazF activator: activators of E. coli MazEF toxin-antitoxin RNase | actives 0.32% (n = 350,000) | AID 504720 | FAM/BHQ RNA-DNA oligo cleavage fluorescence, 5 h | P0AE70 | activation, % at 20 µM; in the data active = activation above about 50%
BoNT A protease: blocks Botulinum neurotoxin A light chain protease. inhibition, % at 10 µM. multiplex microsphere protease substrate cleavage, flow cytometry. actives 0.17% (n = 360,000); also: plate controls were buffer without enzyme for full effect and enzyme alone for no effect
Active calls of the source: *; ? = inconclusive; . = no result given. Only some compounds are listed: those with a hit (about 3.7% of all), similar ones and a draw of the others. Rule as the data show it, unless noted: active = inhibition above about 30%; inconclusive = no clear call, values can overlap the other calls; inactive = below that.

SMILES	Anthrax LF prot	BoNT F protease	Autofluor counter	MazF activator	BoNT A protease
O=C(c1cc2c(=O)n3ccccc3nc2s1)N1CCOCC1	0.3	-3.5	21556*	3.7	-3.4
c1ccc(-c2nc(NCC3CCCO3)c3oc4ccccc4c3n2)cc1 (stereo unspecified)	-2.7	-1.4	23676*	-6.2	?
CCc1cc(C(=O)NNC(=S)NC(C)c2ccccc2)cs1 (stereo unspecified)	-5.2	-4.1	16961*	-7.7	-2.5
CCc1ccc(NC(=O)N(CCN2CCOCC2)Cc2ccc3c(c2)CCCN3CC)cc1	-8.2	-24.5	8466	-10.4	-0.4
O=C(Nc1nc(-c2ccccc2)cs1)C1CCCCN1S(=O)(=O)c1ccccc1 (stereo unspecified)	-8.4	-7.2	?	11.6	0.7
N#CC1=C(SCC(=O)NC2CC2)NC(=O)C(C#N)C12CCCCC2 (stereo unspecified)	0.8	3.1	20178*	-9.7	2.3
CC1(C)N=C(N)NC(Nc2ccc(Br)cc2)=N1	-2.1	-3.2	23628*	5.0	-1.6
CCCCn1c(N)c(N(C(=O)CSc2nncn2-c2ccccc2C)C2CCCC2)c(=O)[nH]c1=O	9.6	3.9	3673	3.3	0.5
CC(=O)Nc1ccc(C(=O)CSc2nc3ccccc3n2CC(=O)N2CCCC2)cc1	-1.0	-3.7	16357*	-0.5	-0.5
CCOC(=O)C1=C(C)NC(C)=C(C(=O)OCC)C1C(=O)O	0.7	-3.5	20924*	7.7	?
CSc1nnc(-c2nnc(SC)n2-c2ccccc2)n1-c1ccccc1	-1.2	0.0	16237*	2.4	0.0
CCCN(c1ccc(OCC)cc1)S(=O)(=O)c1ccc2c(c1)CCN2C(=O)CCC(=O)O	0.9	-0.1	9170	2.2	-1.8
COC(=O)[C@H](C(C)C)N(Cc1ccccc1)S(=O)(=O)CCN1CCN(c2ccccc2)CC1	-0.8	-4.5	2875	2.1	-0.4
Cc1cccc(C(=O)NNC2=CC(=O)CC(C)(C)C2)c1O	4.8	2.8	3769	-10.5	-0.6
CC1CCCCN1C(=O)CSc1nc2ccsc2c(=O)n1Cc1ccccn1 (stereo unspecified)	0.8	-1.8	19850*	-1.3	-0.6
CCSc1ccccc1C(=O)N1CCCC1	-1.1	-6.0	23440*	5.5	-2.0
COc1ccc(C)cc1S(=O)(=O)NCCC1=CCCCC1	2.0	-3.4	10623	-2.5	0.7
CC(C)C[C@@H](CN)NC(=O)c1nc[nH]c1C(=O)N[C@@H](CC(C)C)C(=O)CNC[C@H](C)NC(=O)c1nc[nH]c1C(=O)N[C@@H](CC(=O)O)C(=O)O	7.7	-7.4	3532	3.0	0.2
Cc1ccc(NC(=O)CNc2cccc(C)c2C)c(C)c1	1.1	-19.3	4019	5.5	1.1
Cc1ccc(C(=O)Nc2nc(-c3ccccn3)cs2)cc1S(=O)(=O)N1CCOCC1	-1.6	-3.1	3895	3.7	0.1
COC(=O)c1ccccc1NC(=O)C1CCCN(S(=O)(=O)c2ccccc2)C1 (stereo unspecified)	2.6	3.7	19578*	3.4	?
COc1ccc(NC(=O)N2CCCC(c3nc(-c4ccc(OC)cc4)no3)C2)cc1 (stereo unspecified)	-1.3	-0.8	2742	5.9	-0.4
CCN1CCN(c2nc3sc4c(c3c(=O)n2-c2ccc(OC)cc2)CCCCC4)CC1	0.4	-2.6	16947*	7.3	-1.3
Cc1ccc(CN(Cc2cccnc2)C(=O)CN2C(=O)COc3ccccc32)o1	-3.6	-3.8	8126	7.5	-0.5
Cc1ccccc1N1C(=O)C2ON(c3ccccc3)C(c3cccnc3)C2C1=O (stereo unspecified)	0.8	-4.7	5262	-7.7	0.2
SMILES	Anthrax LF prot	BoNT F protease	Autofluor counter	MazF activator	BoNT A protease
CCc1ccc(C(O)c2ncc(-c3cccc(OC)c3)[nH]2)cc1 (stereo unspecified)	-3.7	1.3	3440	.	-0.3
CCc1c(C)c2ccc(OCC(=O)OC(C)C)c(C)c2oc1=O	1.2	-1.9	24390*	-0.5	-1.2
CC(Sc1nc2ncc(Cl)cc2[nH]1)C(=O)Nc1ccc(C(N)=O)cc1 (stereo unspecified)	2.8	-24.2	?	-4.1	-15.1
CCOC(=O)c1ccc(NC(=O)N2CCN(C3CCCCC3)CC2)cc1	-2.8	-2.8	16368*	-3.9	-0.6
Cc1noc(C)c1COc1ccc(CC(=O)NCCc2ccccc2)cc1	-5.3	8.4	8573	12.0	0.4
CCOC(=O)N1CCC(Nc2c(Nc3cccc(CC)c3)c(=O)c2=O)CC1	-12.2	-2.5	18932*	8.0	2.1
Cc1ccccc1C(=O)N1CCN(C(c2ccccc2)c2ccccc2)CC1	-1.1	?	3922	-5.4	?
O=C1C2ON(c3ccccc3)C(c3ccncc3)C2C(=O)N1c1ccccc1 (stereo unspecified)	1.8	-3.2	20412*	1.5	-2.2
Cc1cccnc1C1=NOC(Cc2ccccc2)C(=O)N1C (stereo unspecified)	-10.9	-1.4	5060	.	0.3
O=c1c(CN2CCN(Cc3ccccc3)CC2)coc2ccc(Cl)cc12	-10.7	7.6	19830*	-0.1	8.8
Cc1ccc(S(=O)(=O)CCC(=O)OCC(=O)N2CC(=O)Nc3ccccc32)cc1	-5.9	-3.3	22432*	-2.5	-0.9
O=C(NCc1cccs1)c1ccc(Cl)c(S(=O)(=O)N2CCOCC2)c1	-4.4	1.5	3493	-4.7	0.0
CC1(C)Cc2nc3oc4c(=O)n(CC(=O)Nc5ccccc5)cnc4c3cc2CO1	1.4	-3.9	2473	8.2	0.2
O=C(O)C1CC=CCC1C(=O)NCc1ccc2c(c1)OCO2 (stereo unspecified)	0.7	-3.8	23458*	-6.6	-2.1
O=C1NC(=O)N(CCC2=CCCCC2)C(=O)/C1=C/c1cccs1	?	37.2*	3753	-4.8	11.9
Cc1ccc(OCC(=O)NNC(=O)C2CSC3(C)CCC(=O)N23)cc1C (stereo unspecified)	-6.7	-6.4	5184	-5.4	0.3
CCCOc1ccc(C2C(=O)N(C3CCCCC3)CC(=O)N2C2CC2)cc1OC (stereo unspecified)	-1.7	-3.3	20615*	-2.2	-1.9
O=Cc1ccc(F)c([B-](F)(F)F)c1	-3.3	-5.5	3229	2.6	-0.2
COc1ccccc1/C(C)=N/Oc1cc(N)cc([N+](=O)[O-])c1	-4.1	-10.0	3859	-8.7	0.7
C/C(=C/C(=O)NCc1ccccc1)C(=O)O	-6.0	2.4	22169*	1.9	-0.1
O=C(N/N=C/c1cccs1)C1CC(=O)N(c2ccccc2)C1 (stereo unspecified)	-2.2	3.0	20162*	2.0	1.2
CCOC(=O)N1CCN(C(=O)Nc2ccc(Cl)cc2)CC1	-1.9	4.3	4208	-5.6	0.3

Screens deposited in PubChem BioAssay by several laboratories.
